According to PubChem BioAssay (EPA / NIEHS):
Records with an inconclusive call do not appear. Active and inactive are the calls of the source. Rule for the calls: active = hit-call score of the fitted dose curve at least 0.9, where 1 is the maximum; inconclusive = response in the unintended direction; inactive = score below 0.9.

Legend:
[1] = molecular target: Tyrosine-protein phosphatase non-receptor type 11 (Homo sapiens) (UniProt Q06124); test: NVS_ENZ_hPTPN11: NovaScreen (NVS) Enzymatic Assay for human Protein Tyrosine Phosphatase Non-receptor Type 11 (PTPN11) (AID 2283202)
Outline: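 Compounds first tested in duplicate at 25 uM; those reaching ~30% inhibition rerun in singleton concentration-response, top 50 uM. Phosphatase activity measured after 0.5 h by fluorescence with mobility-shift separation, relative to DMSO.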

[2] = molecular target: Tyrosine-protein phosphatase non-receptor type 12 (Homo sapiens) (UniProt Q05209); test: NVS_ENZ_hPTPN12: NovaScreen (NVS) Enzymatic Assay for human Protein Tyrosine Phosphatase Non-receptor Type 12 (PTPN12) (AID 2283204)
Outline: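 Single-concentration duplicates (25 uM) preceded singleton concentration-response up to 50 uM for chemicals passing threshold. Cell-free recombinant PTPN12 activity was read 1.33 h after dosing via fluorescence after mobility-shift separation; loss of signal versus DMSO.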

[3] = molecular target: Tyrosine-protein phosphatase non-receptor type 13 (Homo sapiens) (UniProt Q12923); test: NVS_ENZ_hPTPN13: NovaScreen (NVS) Enzymatic Assay for human Protein Tyrosine Phosphatase Non-receptor Type 13 (PTPN13) (AID 2283205)
Outline: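 Screened first at a single 25 uM in duplicate; compounds passing the threshold (e.g. 30% inhibition) were rerun in concentration series, top 50 uM. Recombinant enzyme, fluorescent substrate, mobility-shift separation, 0.5 h read. Data fitted as inhibition relative to DMSO.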

[4] = molecular target: human Protein Tyrosine Phosphatase Non-receptor Type 4 (PTPN4), PTPN4 (gene 5775) (UniProt P29074); test: NVS_ENZ_hPTPN4: NovaScreen (NVS) Enzymatic Assay for human Protein Tyrosine Phosphatase Non-receptor Type 4 (PTPN4) (AID 2283208)
Description: NVS_ENZ_hPTPN4 is a biochemical, single-readout assay that uses extracted gene-proteins from SF9 in a cell-free assay. Measurements were taken 1.33 hours after chemical dosing in a 384-well plate.NVS_ENZ_hPTPN4 is one of one assay component(s) measured or calculated from the NVS_ENZ_hPTPN4 assay. It is designed to make measurements of enzyme activity, a form of enzyme reporter, as detected with fluorescence intensity signals by Fluorescence and electrophoretic mobility shift technology.Data from the assay component NVS_ENZ_hPTPN4 was analyzed into 1 assay endpoint. This assay endpoint, NVS_ENZ_hPTPN4, was analyzed in the positive analysis fitting direction relative to DMSO as the negative control and baseline of activity. Using a type of enzyme reporter, loss-of-signal activity can be used to understand changes in the enzymatic activity as they relate to the gene PTPN4. Furthermore, this assay endpoint can be referred to as a primary readout, because this assay has produced multiple assay endpoints where this one serves a enzymatic activity function. To generalize the intended target to other relatable targets, this assay endpoint is annotated to the phosphatase intended target family, where the subfamily is non-receptor tyrosine phosphatase. […]

[5] = molecular target: human Protein Tyrosine Phosphatase Non-receptor Type 9 (PTPN9), PTPN9 (gene 5780) (UniProt P43378); test: NVS_ENZ_hPTPN9: NovaScreen (NVS) Enzymatic Assay for human Protein Tyrosine Phosphatase Non-receptor Type 9 (PTPN9) (AID 2283209)
Outline: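 Sf9-expressed enzyme in a cell-free assay, fluorescence read 1.33 h after dosing with mobility-shift separation of substrate and product. Tested at 25 uM in duplicate, then up to 50 uM; signal loss versus DMSO.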

[6] = molecular target: human Protein Tyrosine Phosphatase Receptor Type M (PTPRM), PTPRM (gene 5797) (UniProt P28827); test: NVS_ENZ_hPTPRM: NovaScreen (NVS) Enzymatic Assay for human Protein Tyrosine Phosphatase Receptor Type M (PTPRM) (AID 2283215)
Outline: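 Read-out is fluorescence after electrophoretic separation of substrate and product, taken 1.33 h post-dosing with recombinant enzyme. Compounds screened at 25 uM in duplicate, then concentration series for actives; activity as signal loss relative to DMSO.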

[7] = molecular target: human Sirtuin 1 (SIRT1), SIRT1 (gene 23411) (UniProt Q96EB6); test: NVS_ENZ_hSIRT1: NovaScreen (NVS) Enzymatic Assay for human Sirtuin 1 (SIRT1) (AID 2283219)
Outline: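 Cell-free recombinant SIRT1 with a fluorescent substrate; substrate and product separated by electrophoretic mobility shift and read by fluorescence intensity, 1 h after dosing. Primary screen at 25 uM in duplicate; hits re-run in concentration-response up to 50 uM, relative to DMSO.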

[8] = molecular target: human SRC Proto-Oncogene, Non-receptor Tyrosine Kinase (SRC), SRC (gene 6714) (UniProt P12931); test: NVS_ENZ_hSRC: NovaScreen (NVS) Enzymatic Assay for human SRC Proto-Oncogene, Non-receptor Tyrosine Kinase (SRC) (AID 2283223)
Outline: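 Compounds passing 30% inhibition at 25 uM (duplicate) were titrated to a top concentration of 50 uM. Enzyme activity read by fluorescence with mobility-shift substrate/product separation after 1 h; DMSO baseline.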

Sequence of human Protein Tyrosine Phosphatase Non-receptor Type 9 (PTPN9), PTPN9 (gene 5780) (P43378 whole entry, looked up): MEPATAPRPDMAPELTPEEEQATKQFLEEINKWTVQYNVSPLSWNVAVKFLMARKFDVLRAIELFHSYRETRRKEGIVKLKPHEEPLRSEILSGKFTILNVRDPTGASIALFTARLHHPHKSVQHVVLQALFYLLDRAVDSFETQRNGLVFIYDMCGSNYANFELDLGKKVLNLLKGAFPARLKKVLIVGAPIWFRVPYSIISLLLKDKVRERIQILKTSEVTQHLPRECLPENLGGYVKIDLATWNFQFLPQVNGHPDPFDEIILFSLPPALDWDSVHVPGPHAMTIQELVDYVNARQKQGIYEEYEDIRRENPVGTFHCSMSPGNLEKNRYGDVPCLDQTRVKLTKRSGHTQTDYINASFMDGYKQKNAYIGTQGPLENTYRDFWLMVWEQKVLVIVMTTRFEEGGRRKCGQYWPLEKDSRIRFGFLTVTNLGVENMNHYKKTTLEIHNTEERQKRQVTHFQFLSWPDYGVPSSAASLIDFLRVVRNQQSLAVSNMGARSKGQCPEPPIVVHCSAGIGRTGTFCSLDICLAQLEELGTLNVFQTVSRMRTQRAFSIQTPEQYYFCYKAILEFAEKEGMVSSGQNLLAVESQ
Sequence of Tyrosine-protein phosphatase non-receptor type 12 (Homo sapiens) (Q05209 whole entry, looked up): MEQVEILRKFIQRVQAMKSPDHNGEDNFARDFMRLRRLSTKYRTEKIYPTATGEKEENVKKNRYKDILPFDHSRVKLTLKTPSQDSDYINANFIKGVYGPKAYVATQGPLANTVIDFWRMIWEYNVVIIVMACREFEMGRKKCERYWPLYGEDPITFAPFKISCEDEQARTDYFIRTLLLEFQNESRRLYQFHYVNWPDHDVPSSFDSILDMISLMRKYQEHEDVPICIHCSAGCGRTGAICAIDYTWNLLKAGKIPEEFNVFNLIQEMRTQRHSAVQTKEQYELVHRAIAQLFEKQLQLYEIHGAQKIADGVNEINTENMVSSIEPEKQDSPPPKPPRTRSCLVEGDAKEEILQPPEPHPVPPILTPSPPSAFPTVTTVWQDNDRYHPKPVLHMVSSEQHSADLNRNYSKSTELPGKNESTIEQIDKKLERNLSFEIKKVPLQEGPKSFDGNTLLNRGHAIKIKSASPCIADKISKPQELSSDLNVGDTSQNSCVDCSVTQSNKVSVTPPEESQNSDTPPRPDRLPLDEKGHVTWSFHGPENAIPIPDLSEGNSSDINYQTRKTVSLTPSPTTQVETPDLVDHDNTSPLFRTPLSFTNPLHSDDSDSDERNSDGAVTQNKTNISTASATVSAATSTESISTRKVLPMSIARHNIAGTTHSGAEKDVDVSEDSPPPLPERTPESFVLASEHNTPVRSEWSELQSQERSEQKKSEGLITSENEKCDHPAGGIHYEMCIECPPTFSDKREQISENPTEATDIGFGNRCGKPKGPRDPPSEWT
Sequence of human Sirtuin 1 (SIRT1), SIRT1 (gene 23411) (Q96EB6 whole entry, looked up): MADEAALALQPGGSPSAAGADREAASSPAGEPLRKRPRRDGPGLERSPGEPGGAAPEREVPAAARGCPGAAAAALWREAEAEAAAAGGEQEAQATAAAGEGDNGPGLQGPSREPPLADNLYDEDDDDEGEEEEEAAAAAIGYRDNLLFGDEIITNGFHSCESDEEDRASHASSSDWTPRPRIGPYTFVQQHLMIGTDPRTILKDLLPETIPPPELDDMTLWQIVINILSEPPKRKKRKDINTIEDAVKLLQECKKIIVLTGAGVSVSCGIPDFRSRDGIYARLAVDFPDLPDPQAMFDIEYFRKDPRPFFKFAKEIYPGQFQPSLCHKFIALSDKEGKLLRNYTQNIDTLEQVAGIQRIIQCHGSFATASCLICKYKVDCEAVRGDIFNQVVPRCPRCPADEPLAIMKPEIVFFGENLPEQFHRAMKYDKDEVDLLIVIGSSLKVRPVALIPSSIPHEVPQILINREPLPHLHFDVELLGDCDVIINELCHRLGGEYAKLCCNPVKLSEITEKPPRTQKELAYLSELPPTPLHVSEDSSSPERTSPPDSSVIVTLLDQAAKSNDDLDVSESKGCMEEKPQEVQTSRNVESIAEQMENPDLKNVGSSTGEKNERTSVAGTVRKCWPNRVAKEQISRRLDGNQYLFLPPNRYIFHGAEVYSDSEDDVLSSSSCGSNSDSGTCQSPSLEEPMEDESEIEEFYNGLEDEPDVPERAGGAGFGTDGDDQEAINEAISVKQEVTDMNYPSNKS
Sequence of human Protein Tyrosine Phosphatase Receptor Type M (PTPRM), PTPRM (gene 5797) (P28827 whole entry, looked up): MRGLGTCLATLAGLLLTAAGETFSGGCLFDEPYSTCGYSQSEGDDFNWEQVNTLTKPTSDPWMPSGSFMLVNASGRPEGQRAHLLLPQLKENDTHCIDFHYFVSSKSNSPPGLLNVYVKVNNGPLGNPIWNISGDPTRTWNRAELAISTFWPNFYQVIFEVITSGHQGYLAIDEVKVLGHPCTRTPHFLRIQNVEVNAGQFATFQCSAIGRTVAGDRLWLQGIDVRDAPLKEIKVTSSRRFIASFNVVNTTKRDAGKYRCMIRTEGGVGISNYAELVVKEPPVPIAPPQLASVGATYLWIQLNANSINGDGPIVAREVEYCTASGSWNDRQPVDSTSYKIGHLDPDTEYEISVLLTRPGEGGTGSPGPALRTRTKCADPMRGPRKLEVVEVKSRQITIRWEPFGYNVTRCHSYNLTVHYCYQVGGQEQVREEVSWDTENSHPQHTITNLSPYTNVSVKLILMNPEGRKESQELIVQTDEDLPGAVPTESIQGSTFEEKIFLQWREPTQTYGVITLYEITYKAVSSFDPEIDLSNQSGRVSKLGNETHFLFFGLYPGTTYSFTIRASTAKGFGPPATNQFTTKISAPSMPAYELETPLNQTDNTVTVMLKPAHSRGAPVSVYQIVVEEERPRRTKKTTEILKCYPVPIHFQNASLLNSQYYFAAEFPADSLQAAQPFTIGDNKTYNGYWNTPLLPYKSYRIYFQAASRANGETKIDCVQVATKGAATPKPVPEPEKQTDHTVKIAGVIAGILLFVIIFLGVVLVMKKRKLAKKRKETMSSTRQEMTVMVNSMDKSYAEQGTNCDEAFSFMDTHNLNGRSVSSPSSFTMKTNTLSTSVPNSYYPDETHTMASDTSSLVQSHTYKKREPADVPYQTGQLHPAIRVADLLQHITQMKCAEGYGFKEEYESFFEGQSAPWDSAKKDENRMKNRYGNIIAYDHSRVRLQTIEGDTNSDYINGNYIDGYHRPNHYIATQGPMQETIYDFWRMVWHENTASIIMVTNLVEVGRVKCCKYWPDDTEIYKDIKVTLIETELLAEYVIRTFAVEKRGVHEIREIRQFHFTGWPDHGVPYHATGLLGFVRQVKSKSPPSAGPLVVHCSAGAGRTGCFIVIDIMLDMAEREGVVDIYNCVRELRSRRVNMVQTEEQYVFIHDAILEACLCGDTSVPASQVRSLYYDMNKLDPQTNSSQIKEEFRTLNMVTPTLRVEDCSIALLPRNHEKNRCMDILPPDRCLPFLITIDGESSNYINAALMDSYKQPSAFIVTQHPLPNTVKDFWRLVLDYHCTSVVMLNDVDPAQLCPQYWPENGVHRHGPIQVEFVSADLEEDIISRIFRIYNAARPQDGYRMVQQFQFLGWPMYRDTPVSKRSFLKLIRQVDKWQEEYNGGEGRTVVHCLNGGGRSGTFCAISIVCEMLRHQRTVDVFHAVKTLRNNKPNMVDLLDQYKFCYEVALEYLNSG
Sequence of human SRC Proto-Oncogene, Non-receptor Tyrosine Kinase (SRC), SRC (gene 6714) (P12931 whole entry, looked up): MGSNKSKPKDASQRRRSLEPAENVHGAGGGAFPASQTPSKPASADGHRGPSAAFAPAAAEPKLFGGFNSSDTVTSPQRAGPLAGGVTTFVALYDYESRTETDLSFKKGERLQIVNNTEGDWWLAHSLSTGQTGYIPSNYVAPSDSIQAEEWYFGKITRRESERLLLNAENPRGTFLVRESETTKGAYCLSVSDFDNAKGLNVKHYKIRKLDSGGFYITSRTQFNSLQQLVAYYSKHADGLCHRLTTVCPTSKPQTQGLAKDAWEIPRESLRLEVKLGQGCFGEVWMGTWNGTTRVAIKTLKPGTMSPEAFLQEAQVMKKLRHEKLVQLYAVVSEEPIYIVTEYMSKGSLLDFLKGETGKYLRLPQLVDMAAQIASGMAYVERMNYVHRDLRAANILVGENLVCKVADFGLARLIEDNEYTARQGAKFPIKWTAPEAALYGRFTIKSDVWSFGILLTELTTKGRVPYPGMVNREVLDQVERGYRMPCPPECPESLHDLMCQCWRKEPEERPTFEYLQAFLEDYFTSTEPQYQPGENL
Sequence of Tyrosine-protein phosphatase non-receptor type 11 (Homo sapiens) (Q06124 whole entry, looked up): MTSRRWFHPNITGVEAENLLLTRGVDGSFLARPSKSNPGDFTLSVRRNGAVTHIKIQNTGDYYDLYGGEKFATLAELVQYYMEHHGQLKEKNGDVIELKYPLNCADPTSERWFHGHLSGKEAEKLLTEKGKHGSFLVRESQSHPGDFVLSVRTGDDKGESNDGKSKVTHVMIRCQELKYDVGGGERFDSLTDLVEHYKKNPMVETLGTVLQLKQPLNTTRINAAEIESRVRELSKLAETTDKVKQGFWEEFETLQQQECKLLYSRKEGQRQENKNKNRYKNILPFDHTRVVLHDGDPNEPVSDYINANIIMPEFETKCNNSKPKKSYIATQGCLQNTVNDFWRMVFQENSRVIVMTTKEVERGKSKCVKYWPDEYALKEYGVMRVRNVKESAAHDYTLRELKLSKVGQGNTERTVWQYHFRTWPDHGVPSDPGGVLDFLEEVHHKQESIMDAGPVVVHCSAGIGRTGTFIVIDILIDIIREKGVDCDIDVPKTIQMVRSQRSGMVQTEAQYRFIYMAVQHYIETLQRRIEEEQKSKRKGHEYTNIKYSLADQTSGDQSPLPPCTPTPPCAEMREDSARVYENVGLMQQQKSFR

## CC(C)N1C(=O)c2ccccc2NS1(=O)=O
[1]
  outcome: inactive

## CC(C)=CC1C(C(=O)OCc2coc(Cc3ccccc3)c2)C1(C)C (stereo not drawn)
[2]
  outcome: inactive

## CCCC(=NOCC)C1=C(O)CC(CC(C)SCC)CC1=O (stereo not drawn)
[2]
  outcome: inactive
[3]
  outcome: inactive
[4]
  AC50: 17.9 µM (active)
[5]
  AC50: 42.2 µM (active)
[6]
  outcome: inactive

## O=C1C2CC=CCC2C(=O)N1SC(Cl)(Cl)Cl (stereo not drawn)
[5]
  outcome: inactive
[6]
  outcome: inactive
[7]
  AC50: 13.3 µM (active)

## CN=C=S
[7]
  outcome: inactive

## CCCN(CC)CC1COC2(CCC(C(C)(C)C)CC2)O1 (stereo not drawn)
[8]
  outcome: inactive

## CC(C)(C)C(=O)C(Oc1ccc(Cl)cc1)n1cncn1 (stereo not drawn)
[8]
  outcome: inactive
